Measurements: PubChem BioAssay (NCATS)
Values joined by “and” are separate entries in the source; they are usually repeats but may differ in a detail not shown here. Equal values may be shown once. Results filed as inconclusive are left out. Active and inactive are the calls of the source. Unless noted, calls come from the whole dose curve; as a rule, active = well fitted curve in the direction sought with a large enough effect; inconclusive = small, poorly fitted or top-dose-only effect, or another doubt; inactive = no such curve, though single readings can be large; an effect the other way counts as inactive or inconclusive.

How the values were obtained:
[1] = Primary qHTS for small molecule stabilizers of the endoplasmic reticulum resident proteome: Secreted ER Calcium Modulated Protein (SERCaMP) assay (AID 1508630)
Summary of the method: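 The SH-SY5Y reporter protocol was run at 3 concentrations up to 38.3 uM (primary) or 11 concentrations (follow-up): 16 h compound, 100 nM thapsigargin for 4 h, then extracellular luciferase luminescence.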

[2] = A High-Content qHTS Against Drug Library for the Identification of Small Molecules that Inhibit DYT1 Early Onset Primary Dystonia-Associated Cell Pathology (AID 1645839; calls by dose curve)
Summary of the method: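 Cells were seeded and left for 24 h, then dosed with compound alongside tetracycline induction of mutant EGFP-TorsinA. They were incubated for 48 h, fixed in 4% paraformaldehyde, permeabilized and imaged for mislocalization (%pathology) and cell count.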

[3] = biological target: Cytochrome P450 2D6 (Homo sapiens) (UniProt P10635); experiment: Cytochrome P450 family 2 subfamily D member 6 (CYP2D6) small molecule antagonists: luciferase biochemical (cell-free) qHTS assay (AID 1645840; active = well fitted curve in the direction sought with a large enough effect in the repeat runs; an effect the other way counts as inactive or inconclusive; note: nearly all actives have a fitted effect of over 55% in size; note: potency is the fitted concentration of half-maximal effect)
Cytochrome P450 2D6 (Homo sapiens), sequence (P10635 whole entry, looked up): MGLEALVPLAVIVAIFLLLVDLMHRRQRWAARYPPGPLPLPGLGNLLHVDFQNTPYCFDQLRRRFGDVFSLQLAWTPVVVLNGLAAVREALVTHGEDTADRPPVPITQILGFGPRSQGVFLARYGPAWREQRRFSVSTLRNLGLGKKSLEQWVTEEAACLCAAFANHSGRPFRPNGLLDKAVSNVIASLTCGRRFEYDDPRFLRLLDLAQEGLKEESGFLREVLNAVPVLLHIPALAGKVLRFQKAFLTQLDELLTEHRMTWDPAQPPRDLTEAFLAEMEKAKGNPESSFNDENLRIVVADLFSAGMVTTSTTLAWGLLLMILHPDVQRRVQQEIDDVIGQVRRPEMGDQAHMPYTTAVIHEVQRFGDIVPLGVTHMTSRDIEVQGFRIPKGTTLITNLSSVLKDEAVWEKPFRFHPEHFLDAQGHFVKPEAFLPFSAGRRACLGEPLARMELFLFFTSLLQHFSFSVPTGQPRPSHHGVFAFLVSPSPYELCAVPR
Summary of the method: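 P450-Glo CYP2D6 system: proluciferin substrate converted by enzyme to luciferin, read by luminescence proportional to activity. Enzyme-substrate mix with compound 10 min at room temperature, then NADPH regeneration 1 h before detection reagent.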

[4] = biological target: Cytochrome P450 2C9 (Homo sapiens) (UniProt P11712); experiment: Cytochrome P450 family 2 subfamily C member 9 (CYP2C9) small molecule antagonists: luciferase biochemical (cell-free) qHTS assay (AID 1645842; active = well fitted curve in the direction sought with a large enough effect in the repeat runs; an effect the other way counts as inactive or inconclusive; note: nearly all actives have a fitted effect of over 55% in size; note: potency is the fitted concentration of half-maximal effect)
Cytochrome P450 2C9 (Homo sapiens), sequence (P11712 whole entry, looked up): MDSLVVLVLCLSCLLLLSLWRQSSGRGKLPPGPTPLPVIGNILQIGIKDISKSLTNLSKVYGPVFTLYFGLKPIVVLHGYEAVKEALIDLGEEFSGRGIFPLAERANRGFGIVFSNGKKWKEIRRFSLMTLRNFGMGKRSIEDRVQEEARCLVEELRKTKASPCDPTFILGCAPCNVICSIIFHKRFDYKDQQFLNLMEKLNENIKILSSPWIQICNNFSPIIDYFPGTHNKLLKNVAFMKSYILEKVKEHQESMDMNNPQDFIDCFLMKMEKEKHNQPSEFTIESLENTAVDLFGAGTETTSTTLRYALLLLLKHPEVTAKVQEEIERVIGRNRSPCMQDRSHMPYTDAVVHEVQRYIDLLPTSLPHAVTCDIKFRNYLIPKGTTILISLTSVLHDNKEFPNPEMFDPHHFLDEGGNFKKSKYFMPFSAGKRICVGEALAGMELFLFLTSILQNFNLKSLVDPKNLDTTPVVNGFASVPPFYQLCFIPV
Summary of the method: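 P450-Glo CYP2C9 system: proluciferin substrate with enzyme in mix containing 0.4% BSA, 10 min at room temperature, then NADPH regeneration solution added and incubated 1 h at 37C. Detection reagent stopped reaction; luminescence read after 20 min as RLU.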

[5] = Primary qHTS for inhibitors of nuclear receptor binding SET domain protein 2 (NSD2) in an isogenic RCH-ACV NSD2 p.E1099K mutant (9B) (AID 1645876); note: nearly all actives have a fitted effect of over 70% in size; note: potency is the fitted concentration of half-maximal effect
[6] = Primary qHTS for inhibitors of nuclear receptor binding SET domain protein 2 (NSD2) in an RCH-ACV wild type WT cells (2C) (AID 1645877); note: nearly all actives have a fitted effect of over 70% in size; note: potency is the fitted concentration of half-maximal effect
[7] = NCATS anti-infectives library activity on HEK293 viability as a counter-qHTS vs the C. elegans viability qHTS (AID 1745854)
Summary of the method: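 CellTiter-Glo luminescence, read on a CCD imager, scored viability of HEK293 cells after 24 hr compound exposure at 37C. Library tested in several concentrations, 1:5 steps, up to 41.7 uM; digitonin served as control.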

[8] = biological target: Cytochrome P450 3A4 (Homo sapiens) (UniProt P08684); experiment: Cytochrome P450 family 3 subfamily A member 4 (CYP3A4) small molecule antagonists: luciferase qHTS assay (AID 1645841; active = well fitted curve in the direction sought with a large enough effect in the repeat runs; an effect the other way counts as inactive or inconclusive; note: nearly all actives have a fitted effect of over 45% in size)
Cytochrome P450 3A4 (Homo sapiens), sequence (P08684 whole entry, looked up): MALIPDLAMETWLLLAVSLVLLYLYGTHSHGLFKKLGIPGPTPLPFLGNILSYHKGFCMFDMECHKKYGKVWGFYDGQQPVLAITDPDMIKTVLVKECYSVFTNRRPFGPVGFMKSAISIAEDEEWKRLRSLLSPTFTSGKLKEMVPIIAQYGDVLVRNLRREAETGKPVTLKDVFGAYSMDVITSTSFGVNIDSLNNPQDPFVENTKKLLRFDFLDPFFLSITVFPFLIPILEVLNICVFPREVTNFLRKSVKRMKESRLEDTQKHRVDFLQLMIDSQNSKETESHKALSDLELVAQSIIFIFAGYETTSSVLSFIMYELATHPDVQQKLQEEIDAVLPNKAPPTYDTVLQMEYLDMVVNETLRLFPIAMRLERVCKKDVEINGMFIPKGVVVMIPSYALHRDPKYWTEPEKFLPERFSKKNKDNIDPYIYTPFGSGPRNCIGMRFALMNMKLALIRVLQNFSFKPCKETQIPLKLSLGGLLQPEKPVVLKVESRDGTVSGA
Summary of the method: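 P450-Glo CYP3A4 enzyme with proluciferin substrate preincubated 10 min with compound at room temperature, then NADPH regeneration 1 h. Luciferin detection reagent added for 20 min; luminescence recorded. Ketoconazole positive control.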

[9] = biological target: Rap guanine nucleotide exchange factor 3 (Homo sapiens) (UniProt O95398); experiment: Confirmatory qHTS for antagonist of cAMP-regulated guanine nucleotide exchange factor 3 (EPAC1) (AID 1645880); note: nearly all actives have a fitted effect of over 55% in size; note: potency is the fitted concentration of half-maximal effect
Rap guanine nucleotide exchange factor 3 (Homo sapiens), sequence (O95398 whole entry, looked up): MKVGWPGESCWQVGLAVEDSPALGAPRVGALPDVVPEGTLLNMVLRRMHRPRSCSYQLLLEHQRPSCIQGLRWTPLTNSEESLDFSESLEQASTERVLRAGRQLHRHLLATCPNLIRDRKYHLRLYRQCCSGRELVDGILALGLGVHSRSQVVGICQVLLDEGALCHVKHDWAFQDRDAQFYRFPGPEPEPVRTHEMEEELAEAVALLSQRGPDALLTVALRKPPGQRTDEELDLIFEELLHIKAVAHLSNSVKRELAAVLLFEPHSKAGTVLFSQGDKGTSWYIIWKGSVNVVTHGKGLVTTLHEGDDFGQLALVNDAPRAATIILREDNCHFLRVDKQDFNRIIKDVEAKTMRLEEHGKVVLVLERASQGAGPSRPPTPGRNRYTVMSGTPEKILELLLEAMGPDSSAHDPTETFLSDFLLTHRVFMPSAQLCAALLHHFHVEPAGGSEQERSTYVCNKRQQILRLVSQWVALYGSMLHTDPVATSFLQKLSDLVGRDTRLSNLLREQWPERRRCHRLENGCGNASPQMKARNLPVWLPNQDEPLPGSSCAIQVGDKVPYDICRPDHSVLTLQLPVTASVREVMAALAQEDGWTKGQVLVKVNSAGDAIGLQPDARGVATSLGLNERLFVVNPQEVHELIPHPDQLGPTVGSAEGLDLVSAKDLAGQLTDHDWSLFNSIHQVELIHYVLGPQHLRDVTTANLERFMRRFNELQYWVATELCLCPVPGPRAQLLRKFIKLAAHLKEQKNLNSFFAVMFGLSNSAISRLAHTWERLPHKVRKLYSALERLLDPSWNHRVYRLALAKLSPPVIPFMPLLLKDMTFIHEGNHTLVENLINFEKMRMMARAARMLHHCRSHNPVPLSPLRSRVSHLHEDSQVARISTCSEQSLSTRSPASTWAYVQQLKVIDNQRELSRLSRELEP
Summary of the method: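 Released BODIPY-GDP fluoresces less than Rap1-bound BODIPY-GDP; the signal is followed at 480/540 nm at 5-min intervals over 30 min, after 5 min at room temperature. Reactions contain 100 nM EPAC1, 250 nM RAP1B-BODIPY-GDP and 50 uM GDP; results are normalized to ATA and DMSO.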

[10] = biological target: Rap guanine nucleotide exchange factor 3 (Homo sapiens) (UniProt O95398); experiment: Confirmatory qHTS for agonist of cAMP-regulated guanine nucleotide exchange factor 3 (EPAC1) (AID 1645881);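 note: EPAC1 catalysed release of BODIPY-GDP from Rap1B seen as fluorescence loss; nearly all actives have a fitted effect of over 75% in size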
[11] = biological target: Rap guanine nucleotide exchange factor 4 (Homo sapiens) (UniProt Q8WZA2); experiment: Confirmatory qHTS for agonist of cAMP-regulated guanine nucleotide exchange factor 4 (EPAC2) (AID 1645884);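 note: nucleotide exchange releases bodipy-GDP from Rap1 and this lowers its fluorescence; nearly all actives have a fitted effect of over 65% in size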
Rap guanine nucleotide exchange factor 4 (Homo sapiens), sequence (Q8WZA2 whole entry, looked up): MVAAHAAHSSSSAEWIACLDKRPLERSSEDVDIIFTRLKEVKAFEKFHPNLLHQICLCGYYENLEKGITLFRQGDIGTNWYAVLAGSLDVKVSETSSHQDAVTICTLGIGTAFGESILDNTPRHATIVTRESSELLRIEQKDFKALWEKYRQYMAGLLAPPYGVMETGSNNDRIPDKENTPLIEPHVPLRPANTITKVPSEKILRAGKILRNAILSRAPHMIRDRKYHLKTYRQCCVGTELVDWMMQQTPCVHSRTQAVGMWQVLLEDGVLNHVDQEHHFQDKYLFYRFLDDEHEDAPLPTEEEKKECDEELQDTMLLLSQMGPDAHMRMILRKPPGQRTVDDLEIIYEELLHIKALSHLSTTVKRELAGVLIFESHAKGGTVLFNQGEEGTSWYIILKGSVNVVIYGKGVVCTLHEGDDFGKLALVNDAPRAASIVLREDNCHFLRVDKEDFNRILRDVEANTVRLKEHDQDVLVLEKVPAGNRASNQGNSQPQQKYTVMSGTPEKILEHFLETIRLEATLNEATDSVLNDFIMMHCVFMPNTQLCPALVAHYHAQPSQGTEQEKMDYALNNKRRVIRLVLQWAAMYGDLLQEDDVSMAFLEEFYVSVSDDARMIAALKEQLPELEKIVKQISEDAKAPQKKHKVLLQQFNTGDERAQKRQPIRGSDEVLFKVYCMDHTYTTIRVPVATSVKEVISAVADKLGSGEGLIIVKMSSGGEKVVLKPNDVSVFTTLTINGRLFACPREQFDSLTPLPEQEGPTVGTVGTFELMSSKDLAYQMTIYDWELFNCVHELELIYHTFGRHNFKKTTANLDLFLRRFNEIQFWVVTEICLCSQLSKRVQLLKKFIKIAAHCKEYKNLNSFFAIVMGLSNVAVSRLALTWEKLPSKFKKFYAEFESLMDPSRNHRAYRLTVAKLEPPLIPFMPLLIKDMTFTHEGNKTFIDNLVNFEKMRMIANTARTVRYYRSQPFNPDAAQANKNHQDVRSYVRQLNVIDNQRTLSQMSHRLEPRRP

[12] = biological target: Rap guanine nucleotide exchange factor 4 (Homo sapiens) (UniProt Q8WZA2); experiment: Confirmatory qHTS for antagonist of cAMP-regulated guanine nucleotide exchange factor 4 (EPAC2) (AID 1645885); note: potency is the fitted concentration of half-maximal effect; nearly all actives have a fitted effect of over 25% in size
[13] = biological target: Papain (Carica papaya) (UniProt P00784); experiment: Primary qHTS assay for inhibitors of the protease papain (AID 1645873);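 note: papain turnover of Z-FR-AMC read as the AMC fluorescence gain over 10 min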
Papain (Carica papaya), sequence (P00784 whole entry, looked up): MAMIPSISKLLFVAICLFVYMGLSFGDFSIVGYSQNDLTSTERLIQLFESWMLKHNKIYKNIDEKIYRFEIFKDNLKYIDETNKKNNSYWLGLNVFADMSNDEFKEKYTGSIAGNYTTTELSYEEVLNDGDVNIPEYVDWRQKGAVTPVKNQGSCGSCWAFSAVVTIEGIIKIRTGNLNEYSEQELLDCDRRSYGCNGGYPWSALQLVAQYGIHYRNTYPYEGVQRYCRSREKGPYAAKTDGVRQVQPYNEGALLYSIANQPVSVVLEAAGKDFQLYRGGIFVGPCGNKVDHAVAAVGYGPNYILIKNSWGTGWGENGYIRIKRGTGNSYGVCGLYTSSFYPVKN

[14] = biological target: Rap guanine nucleotide exchange factor 3 (Homo sapiens) (UniProt O95398); experiment: Counterscreen qHTS for antagonist of cAMP-regulated guanine nucleotide exchange factor 3 (EPAC1) (AID 1645888)
Summary of the method: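 Rap1B–BODIPY-GDP (250 nM) with 50 uM GDP; compounds pin-transferred to 9.74 nM–152 uM final (activator) or from 7.32 nM upwards (inhibitor). Fluorescence Ex/Em 480/540 nm read at 5 and 30 min, then after adding cAMP or buffer, at room temperature.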

[15] = NCATS anti-infectives library activity on the primary C. elegans qHTS viability assay (AID 1745855; calls by dose curve); details: C. elegans worm area imaging, day 7; at 41.8 µM (top of the series) unless noted
Summary of the method: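 Titration-based screen in worms: eggs hatched overnight in M9, L1 larvae fed TOP10 capsules in S medium with compound, incubated 21 °C for 7 days; fluorescent objects gated by size and intensity at days 0, 3 and 7.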

Measured: Potency

CC(=O)Nc1ccc(OCC(O)CNC(C)C)cc1 (centres undefined)
inactive: [1] | [2] | [3] | [4] | [5] | [6]

Nc1ccc(S(=O)(=O)NCc2ccccc2)cc1
inactive: [1] | [2] | [3] | [4] | [5] | [6]

C=C[C@@]1(C)CC(=O)[C@]2(O)[C@@]3(C)[C@@H](O)CCC(C)(C)[C@@H]3[C@H](O)[C@H](OC(C)=O)[C@@]2(C)O1
active: [5] 0.841 µM
inactive: [1] | [2] | [3]

COP(=O)(OC)OC(c1ccc(Cl)cc1)P(=O)(OC)OC (centres undefined)
inactive: [1] | [2] | [3] | [5] | [6]

COc1cc(C(=O)NCc2ccc(OCCN(C)C)cc2)cc(OC)c1OC
inactive: [1] | [2] | [3] | [4] | [5] | [6] | [7]

CC(=O)O[C@]1(C(C)=O)CC[C@H]2[C@@H]3C=C(C)C4=CC(=O)CC[C@]4(C)[C@H]3CC[C@@]21C
inactive: [1] | [2] | [3] | [5] | [6] | [7]

CC(=O)OC[C@H]1O[C@@H](n2ncc(=O)[nH]c2=O)[C@H](OC(C)=O)[C@@H]1OC(C)=O
active: [3] 7.76 µM
inactive: [1] | [4]

CC(C)(C)NCC(O)COc1cccc2c1C[C@H](O)[C@H](O)C2 (some centres undefined)
inactive: [1] | [3] | [8] | [5]

O=C(O)CCNC(=O)c1ccccc1
inactive: [1] | [2] | [3] | [5] | [6]

CC(=O)Nc1ncc([N+](=O)[O-])s1
inactive: [1] | [2] | [5] | [6]

CN(C)CCOC(=O)C(c1ccccc1)C1(O)CCCC1 (centres undefined)
inactive: [1] | [2] | [4] | [5] | [6]

COc1ccc(C(Cl)=C(c2ccc(OC)cc2)c2ccc(OC)cc2)cc1
inactive: [1] | [2] | [3] | [5] | [6] | [9] | [10] | [11]
active: [12] 7.84 µM and 2.31 µM

CC(CNC1CCCCC1)OC(=O)c1ccccc1 (centres undefined)
inactive: [1] | [2] | [5] | [6]

CC(=O)NC(=O)c1ccccc1O
inactive: [1] | [3] | [4]

COc1ccc(C(=O)c2ccccc2)c(O)c1
inactive: [1] | [2] | [3] | [9] | [10] | [11]
active: [12] 31.2 µM

NS(=O)(=O)Cc1noc2ccccc12
inactive: [1] | [3] | [8] | [6]

O=C(NCCc1c[nH]c2ccccc12)c1cccnc1
inactive: [1] | [2] | [5] | [6]

CNCCCCOc1ccccc1Cc1ccccc1
inactive: [1] | [4]
active: [3] 0.692 µM

COc1cc(C(=O)N2CCCCCCC2)cc(OC)c1OC
inactive: [1] | [2] | [3] | [5] | [6]

CC(C)(C)NC[C@H](O)COc1nsnc1N1CCOCC1
inactive: [1] | [2] | [4] | [13] | [5] | [6]

Cc1ccccc1OCC(O)CO (centres undefined)
inactive: [1] | [2] | [5]

O=C(O)CCC(=O)Nc1ccc(S(=O)(=O)Nc2nccs2)cc1
inactive: [1] | [2] | [5] | [6]

CCC1Nc2cc(Cl)c(S(N)(=O)=O)cc2S(=O)(=O)N1 (centres undefined)
inactive: [1] | [2] | [3] | [5] | [6]

CCNC(=O)/C=C/c1cccc(Br)c1
inactive: [1] | [3] | [4]

COc1ccc(C(=O)c2ccccc2O)c(O)c1
active: [12] 44.1 µM
inactive: [1] | [2] | [5] | [6] | [10] | [11]

O=C1c2cccc3c2[C@H](CCC3)CN1[C@@H]1CN2CCC1CC2
inactive: [1] | [2] | [4]

Nc1nc(N)c(-c2ccccc2)s1
inactive: [1] | [2] | [4] | [5] | [6]

NC(=S)N/N=C/c1cccnc1
inactive: [1] | [2] | [4] | [5] | [6]

CC1=C(C(=O)O)N2C(=O)[C@@H](NC(=O)[C@H](N)c3ccccc3)[C@H]2SC1
inactive: [1] | [2] | [5] | [6]

Cc1cc(NS(=O)(=O)c2ccc(N)cc2)nc(C)n1
inactive: [1] | [2] | [3] | [5] | [6]

COc1ccc(-c2cc(C(F)F)nn2-c2ccc(S(N)(=O)=O)cc2)cc1F
active: [3] 5.49 µM | [4] 6.17 µM
inactive: [1]

CN(C)CCOC(c1ccc(Cl)cc1)c1ccccn1 (centres undefined)
inactive: [1] | [4]
active: [3] 15.5 µM

C#C[C@]1(OC(C)=O)CC[C@H]2[C@@H]3CCC4=C/C(=N/O)CC[C@@H]4[C@H]3CC[C@@]21CC
inactive: [1]
active: [3] 2.68 µM

Cc1ncc(CO)c(C=O)c1O
inactive: [1] | [2] | [3] | [5] | [6]

Cc1ccc(-c2ncc(Cl)cc2-c2ccc(S(C)(=O)=O)cc2)cn1
inactive: [1] | [2] | [5]

CC(=O)O[C@H]1C[C@@H]2CC[C@@H]3[C@H](CC[C@@]4(C)[C@H]3C[C@H]([N+]3(C)CCCCC3)[C@@H]4OC(C)=O)[C@@]2(C)C[C@@H]1N1CCCCC1
inactive: [1] | [2] | [5] | [6]

CCC(CC)(CC(=O)Nc1cccc(/C=C/c2nc(C3CCC3)cs2)c1)C(=O)O
inactive: [1] | [3]

COc1ccc2c(c1)c1c3n2CCN(C)C3=NCC1
inactive: [1] | [2] | [5] | [6]

C#C[C@]1(O)CC[C@H]2[C@@H]3[C@H](C)CC4=C(CCC(=O)C4)[C@H]3CC[C@@]21C
active: [5] 23.7 µM | [6] 21.1 µM
inactive: [1] | [2]

CCOC(=O)c1ccc(N)cc1
inactive: [1] | [3]

CN(C)CCN1C(=O)c2ccccc2N(C)c2ccccc21
inactive: [1] | [2] | [4] | [5]

C=C1c2cccc(O)c2C(O)=C2C(=O)[C@]3(O)C(O)=C(C(N)=O)C(=O)[C@@H](N(C)C)[C@@H]3[C@@H](O)[C@H]12
inactive: [8] | [14]
active: [9] 47.8 µM

Cl/C(=C\n1cncn1)c1ccc(Cl)cc1Cl
inactive: [9]

O=C(O)CCc1nc2ccccc2[nH]1
inactive: [7] | [15]

CC(=C(CCOC(=O)C(C)C)SSC(CCOC(=O)C(C)C)=C(C)N(C=O)Cc1cnc(C)nc1N)N(C=O)Cc1cnc(C)nc1N
inactive: [2] | [3] | [4]

CCOc1ccccc1C(N)=O
inactive: [2] | [3] | [4]
active: [5] 18.8 µM

CC(C)=CCOc1ccc(/C=C/C(=O)c2ccc(OCC=C(C)C)cc2OCC(=O)O)cc1
inactive: [1] | [10] | [11]
active: [9] 49.8 µM | [12] 39.3 µM

CC1(C)OC[C@@H]2O[C@@]3(C(=O)O)OC(C)(C)O[C@H]3[C@@H]2O1
inactive: [2] | [3] | [8] | [4]

CCN(CC)CCOC(=O)C(Cc1cccc2ccccc12)CC1CCCO1 (centres undefined)
inactive: [2]
active: [3] 3.09 µM and 3.38 µM

O=C(c1ccc(F)cc1)C1CCN(CCn2c(=S)[nH]c3ccccc3c2=O)CC1
inactive: [2]
active: [3] 0.776 µM

O=C(Nc1ncc([N+](=O)[O-])s1)c1cccs1
inactive: [2]
active: [3] 13.8 µM

CC(=O)O[C@]1(C(C)=O)CC[C@H]2[C@@H]3C=C(Cl)C4=CC(=O)CC[C@]4(C)[C@H]3CC[C@@]21C
active: [4] 8.71 µM
inactive: [2] | [3]

O=C(CCN1CCN2CCCC2C1)N1c2ccccc2Sc2ccc(Cl)cc21 (centres undefined)
inactive: [2] | [4]
active: [3] 6.74 µM
